In PubChem BioAssay AID1159580 (chemical genetic matrix, 2015):
Values joined by “and” are separate entries in the source; they are usually repeats but may differ in a detail not shown here. Identical values can stand only once. The campaign covered roughly 5,500 compounds. About 2,000 (36%) were called active. Not shown: some 18% with an inconclusive outcome. No stated cut-off is given here; in the data, active means normalized growth mostly below about 0.91 (no sharp cut-off); inconclusive means no clear call, values can overlap the other calls; inactive means mostly above about 0.92. Some of the results follow.

Assay: chemical genetic growth profiling, strain panel (AID 1159580);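 further: tested at 20 µM; growth read once vehicle control cultures reached saturation at 30 °C; 1 = growth at the plate median or of vehicle wells; lower values mean less growth of the strain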
Settings: S. cerevisiae deletion strains, growth OD
[1] = locus YMR263W, strain SAP30, active compounds read low
[2] = locus YPL241C, strain CIN2, active compounds read low

Measured: normalized growth

c1ccc2c(c1)sc1ccccc12
inactive: locus YAL021C, strain ccr4, active compounds read low 1.02 | locus YBR021W, strain FUR4, active compounds read low 1.03 | locus YBR171W, strain sec66, active compounds read low 0.912 | locus YBR229C, strain ROT2, active compounds read low 1 | locus YBR279W, strain paf1, active compounds read low 0.952 | locus YCL029C, strain bik1, active compounds read low 0.973 | locus YDL035C, strain GPR1, active compounds read low 0.99 | locus YDL040C, strain nat1, active compounds read low 0.942 | locus YDL074C, strain BRE1, active compounds read low 0.97 | locus YDL101C, strain DUN1, active compounds read low 0.96 | locus YDL134C, strain PPH21, active compounds read low 0.938 | locus YDL185W, strain tfp1, active compounds read low 0.986 | locus YDL192W, strain arf1, active compounds read low 0.959 | locus YDR069C, strain doa4, active compounds read low 1.02 | locus YDR101C, strain arx1, active compounds read low 0.955 | locus YDR159W, strain sac3, active compounds read low 0.869 | locus YDR162C, strain NBP2, active compounds read low 0.883 | locus YDR195W, strain ref2 1.09 | locus YDR388W, active compounds read low 0.971 | locus YDR502C, strain sam2, active compounds read low 0.928 | locus YEL037C, strain rad23, active compounds read low 0.933 | locus YEL061C, strain CIN8, active compounds read low 0.991 | locus YER016W, strain bim1, active compounds read low 0.957 | locus YER110C, active compounds read low 0.97 | locus YER155C, strain BEM2, active compounds read low 0.946 | locus YER167W, strain BCK2, active compounds read low 0.96 | locus YFR010W, strain ubp6, active compounds read low 0.976 | locus YGL078C, strain dbp3, active compounds read low 0.973 | locus YGL086W, strain mad1, active compounds read low 0.941 | locus YGL167C, strain pmr1, active compounds read low 0.937 | locus YGL248W, strain PDE1, active compounds read low 0.898 | locus YGR135W, strain pre9, active compounds read low 0.929 | locus YGR229C, strain SMI1, active compounds read low 0.917 | locus YGR252W, strain gcn5, active compounds read low 1.02 | locus YHR027C, strain rpn1, active compounds read low 0.922 | locus YHR030C, strain SLT2, active compounds read low 0.978 and 0.997 | locus YHR079C, strain IRE1 (second series), active compounds read low 0.957 | locus YHR079C, strain IRE1, active compounds read low 0.996 | locus YHR094C, strain hxt1, active compounds read low 0.972 | locus YHR129C, strain ARP1, active compounds read low 0.981 | locus YHR200W, strain rpn10, active compounds read low 0.97 | locus YIL066C, strain RNR3, active compounds read low 0.994 | locus YIL073C, strain SPO22, active compounds read low 0.951 | locus YIL125W, strain kgd1, active compounds read low 0.962 | locus YIR030C, strain dcg1, active compounds read low 0.957 | locus YJL095W, strain BCK1, active compounds read low 0.834 and 1.01 | locus YJL115W, strain asf1, active compounds read low 0.921 | locus YJL134W, strain LCB3, active compounds read low 0.995 | locus YJL154C, strain vps35, active compounds read low 0.924 | locus YJL168C, strain set2, active compounds read low 0.97 | locus YJL187C, strain SWE1 (second series), active compounds read low 0.957 | locus YJR043C, strain POL32, active compounds read low 0.99 | locus YJR066W, strain TOR1, active compounds read low 0.974 | locus YKL009W, strain mrt4, active compounds read low 0.966 | locus YKL068W, active compounds read low 0.973 | locus YKL085W, strain MDH1 (second series), active compounds read low 0.971 | locus YKL085W, strain MDH1, active compounds read low 0.971 | locus YLL041C, strain sdh2, active compounds read low 0.935 | locus YLR039C, strain RIC1, active compounds read low 0.735 | locus YLR058C, strain SHM2, active compounds read low 0.968 | locus YLR102C, strain apc9, active compounds read low 0.974 | locus YLR113W, strain HOG1, active compounds read low 1.02 | locus YLR262C, strain YPT6, active compounds read low 0.656 | locus YLR268W, strain sec22, active compounds read low 0.897 | locus YLR330W, strain CHS5, active compounds read low 0.95 | locus YLR342W, strain FKS1 (second series), active compounds read low 1.03 | locus YLR342W, strain FKS1, active compounds read low 0.959 | locus YLR357W, strain rsc2, active compounds read low 0.909 | locus YLR370C, strain arc18, active compounds read low 0.929 | locus YLR384C, strain iki3, active compounds read low 0.939 | locus YML016C, strain PPZ1, active compounds read low 0.988 | locus YML124C, strain tub3, active compounds read low 0.971 | locus YMR078C, strain ctf18, active compounds read low 0.967 | locus YMR231W, strain pep5, active compounds read low 0.967 | [1] 0.954 | locus YMR307W, strain GAS1, active compounds read low 0.869 | locus YNL067W, strain RPL9B, active compounds read low 0.955 | locus YNL128W, strain TEP1, active compounds read low 0.965 | locus YNL183C, strain NPR1, active compounds read low 0.96 | locus YNL209W, strain ssb2, active compounds read low 0.948 | locus YNL233W, strain BNI4, active compounds read low 0.873 | locus YNL250W, strain rad50, active compounds read low 0.974 | locus YNL271C, strain bni1, active compounds read low 0.95 | locus YNL298W, strain CLA4, active compounds read low 0.929 | locus YNR052C, strain pop2, active compounds read low 0.991 | locus YOL012C, strain htz1 0.804 | locus YOL147C, strain pex11, active compounds read low 0.953 | locus YOR061W, strain CKA2, active compounds read low 0.994 | locus YOR069W, strain VPS5, active compounds read low 0.996 | locus YOR070C, strain gyp1, active compounds read low 0.937 | locus YOR080W, strain dia2, active compounds read low 0.948 | locus YOR136W, strain idh2, active compounds read low 0.951 | locus YOR144C, strain elg1, active compounds read low 0.972 | locus YOR231W, strain MKK1, active compounds read low 1.03 | locus YOR270C, strain vph1, active compounds read low 1.02 | locus YOR290C, strain snf2, active compounds read low 0.891 | locus YOR316C, strain cot1, active compounds read low 0.966 | locus YPL240C, strain hsp82, active compounds read low 0.934 | [2] 0.999 | locus YPL256C, strain CLN2, active compounds read low 0.984 | locus YPR119W, strain clb2, active compounds read low 0.965 | locus YPR141C, strain kar3, active compounds read low 0.959 | locus YPR163C, strain tif3, active compounds read low 0.983 | locus YPR167C, strain met16, active compounds read low 0.972
active: locus YAL013W, strain DEP1, active compounds read low 0.807 | locus YAL026C, strain drs2, active compounds read low 0.832 | locus YAL030W, strain snc1, active compounds read low 0.851 | locus YBL061C, strain skt5, active compounds read low 0.811 | locus YBR009C, strain hhf1, active compounds read low 0.734 | locus YBR023C, strain chs3, active compounds read low 0.867 | locus YBR231C, strain swc5, active compounds read low 0.86 | locus YCL011C, strain gbp2, active compounds read low 0.815 | locus YCL016C, strain dcc1, active compounds read low 0.877 | locus YCL069W, strain vba3, active compounds read low 0.778 | locus YCR088W, strain abp1, active compounds read low 0.905 | locus YDL005C, strain med2, active compounds read low 0.906 | locus YDR001C, strain nth1, active compounds read low 0.894 | locus YDR137W, strain rgp1, active compounds read low 0.427 | locus YDR297W, strain sur2, active compounds read low 0.842 | locus YDR318W, strain mcm21, active compounds read low 0.912 | locus YDR334W, strain swr1, active compounds read low 0.871 | locus YDR335W, strain msn5, active compounds read low 0.781 | locus YDR392W, strain spt3, active compounds read low 0.588 | locus YEL003W, strain gim4, active compounds read low 0.572 | locus YEL061C, strain CIN8 (second series), active compounds read low 0.8 | locus YER015W, strain faa2, active compounds read low 0.765 | locus YER111C, strain swi4, active compounds read low 0.823 | locus YER155C, strain BEM2 (second series), active compounds read low 0.223 | locus YGL173C, strain kem1, active compounds read low 0.827 | locus YGL227W, strain vid30, active compounds read low 0.809 | locus YGL240W, strain doc1, active compounds read low 0.778 | locus YGL253W, strain hxk2, active compounds read low 0.854 | locus YHR013C, strain ard1, active compounds read low 1.25 [resistant] | locus YHR142W, strain chs7, active compounds read low 0.597 | locus YJL092W, strain hpr5, active compounds read low 0.841 | locus YJL095W, strain BCK1 (second series), active compounds read low 0.834 | locus YJL129C, strain trk1, active compounds read low 0.802 | locus YJL164C, strain tpk1, active compounds read low 0.802 | locus YJL166W, strain qcr8, active compounds read low 0.652 | locus YJL187C, strain SWE1, active compounds read low 0.882 | locus YKL160W, strain elf1, active compounds read low 0.845 | locus YKR001C, strain vps1, active compounds read low 0.812 | locus YKR026C, strain gcn3, active compounds read low 0.835 | locus YKR091W, strain srl3, active compounds read low 0.924 | locus YLL001W, strain dnm1, active compounds read low 0.768 | locus YLL026W, active compounds read low 0.814 | locus YLR027C, strain aat2, active compounds read low 0.757 | locus YLR221C, strain rsa3, active compounds read low 0.779 | locus YLR258W, strain gsy2, active compounds read low 0.891 | locus YLR262C, strain YPT6 (second series), active compounds read low 0.315 | locus YLR320W, strain mms22, active compounds read low 0.662 | locus YLR371W, strain rom2, active compounds read low 0.854 | locus YLR418C, strain cdc73, active compounds read low 0.785 | locus YML032C, strain rad52, active compounds read low 0.9 | locus YML120C, strain ndi1, active compounds read low 0.749 | locus YMR058W, strain fet3, active compounds read low 0.774 | locus YMR125W, strain sto1, active compounds read low 0.844 | locus YMR129W, active compounds read low 0.909 | locus YMR205C, strain PFK2, active compounds read low 0.737 | locus YMR223W, strain ubp8, active compounds read low 0.86 | locus YNL071W, strain lat1, active compounds read low 0.613 | locus YNL153C, strain GIM3, active compounds read low 0.728 | locus YNL248C, strain rpa49, active compounds read low 0.748 | locus YNL307C, strain MCK1, active compounds read low 0.849 | locus YNL322C, strain KRE1 (second series), active compounds read low 0.894 | locus YNR049C, strain mso1, active compounds read low 0.915 | locus YOR001W, strain rrp6, active compounds read low 0.714 | locus YOR083W, strain WHI5, active compounds read low 0.812 | locus YOR106W, strain vam3, active compounds read low 0.727 | locus YOR184W, strain ser1, active compounds read low 0.676 | locus YOR265W, strain rbl2, active compounds read low 0.873 | locus YPL051W, strain arl3, active compounds read low 0.776 | locus YPL078C, strain atp4, active compounds read low 0.691 | locus YPL106C, strain sse1, active compounds read low 0.778 | strain wtn01, active compounds read low 0.893

Cc1sc2ccccc2c1CC1=NCCN1
inactive: locus YAL040C, strain CLN3, active compounds read low 0.972 | locus YCL061C, strain MRC1 (second series), active compounds read low 0.993 | locus YDR150W, strain NUM1, active compounds read low 0.995 | locus YER002W, strain NOP16, active compounds read low 0.988 | locus YGR078C, strain PAC10, active compounds read low 1 | locus YJR075W, strain HOC1, active compounds read low 1.01 | [1] 1 | locus YNL175C, strain NOP13, active compounds read low 1.03 | locus YNL197C, strain WHI3, active compounds read low 1 | locus YNL224C, strain SQS1, active compounds read low 1 | locus YOR083W, strain WHI5 (second series), active compounds read low 0.982 | [2] 1
